Results on 19 compounds are retold here after PubChem BioAssay.

By inhibition is commonly meant the drop in the measured response relative to a control, in per cent.

Assay [1] in a line: antimalarial activity against Dd2 strain (AID 2302;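 active = growth inhibition above 50% at the single 2 µM test dose, taken to imply half-maximal potency below 2 µM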;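 note: 0% = DMSO untreated growth and 100% = chloroquine plus artemisinin killed control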). The following applies: P. falciparum Dd2 in RBCs, LDH growth readout, 72 h; at 2 µM; hits give high values.
Assay [2] is described as follows: human hepatoma cell viability loss – ATP luminescence, cytotoxicity control for P. falciparum antimalarial project, primary screen (AID 2303;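 active = inhibition above 50%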;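 note: 0% = DMSO wells and 100% = digitonin-killed cells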). The conditions noted are these: HepG2 viability, 24-48 h, at 10 µM, hits give high values.
Assay [3] addresses L-lactate dehydrogenase (Plasmodium falciparum (isolate CDC / Honduras)) (UniProt Q27743). As to the kind of experiment: PfLDH activity inhibition – cell lysate, 3D7 strain, counter-screen for P. falciparum growth inhibition project (AID 2304).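 Note: 0% = vehicle and 100% = reference inhibitor.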 The conditions noted are these: P. falciparum 3D7 crude extract, LDH APAD/NBT absorbance; at 2 µM; hits give high values.
A short description of assay [4]: inhibition of 3D7 malaria parasite growth – strain 3D7 (AID 2306).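 Note: 0% = DMSO wells and 100% = chloroquine plus artemisinin control wells.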 The following applies: P. falciparum 3D7 erythrocytic growth, LDH absorbance, 72 h; at 2 µM; hits give high values.
Assay [5] concerns the target Calcium-dependent protein kinase 1 (Plasmodium falciparum (isolate 3D7)) (UniProt P62344). As to the kind of experiment: PfCDPK1 kinase inhibitors, biochemical, TCAMS library (AID 1159585; cut-off not given, nearly all actives have IC50 up to about 0.98 µM;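 note: inhibitors leave more ATP so luminescence rises with inhibition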). The following applies: recombinant PfCDPK1, Kinase-Glo ATP depletion luminescence. Background: Kinase-Glo reads ATP consumption through a luciferase reaction.
The target of assay [6] is Plasmodium falciparum protein kinase 6 (PK6, PF3D7_1337100) (UniProt Q8IDW1). As to the kind of experiment: PfPK6 kinase inhibitors, biochemical, TCAMS library (AID 1159586). The conditions noted are these: recombinant PfPK6, Kinase-Glo ATP depletion luminescence.
Assay [7] has as its target Protein kinase 7 (PK7), Plasmodium falciparum 3D7 (PF3D7_0213400) (UniProt Q7YTF7). The experiment in a line: inhibition of Plasmodium PK7 catalytic activity – biochemical, TCAMS antimalarial set, Kinase-Glo luminescence (AID 1159587). The conditions noted are these: recombinant PfPK7, Kinase-Glo ATP depletion luminescence.
Assay [8] has as its target Calcium-dependent protein kinase 4 (Plasmodium falciparum (isolate 3D7)) (UniProt Q8IBS5). The experiment in a line: PfCDPK4 kinase inhibitors, biochemical, TCAMS library (AID 1159588; cut-off not given, nearly all actives have IC50 up to about 0.91 µM). The following applies: recombinant PfCDPK4, Kinase-Glo ATP depletion luminescence.

Unmarked numbers belong to inactive results. For some assays here: Measured potencies and affinities stand elsewhere. Activity calls are given as the source filed them. Unless noted, the rule behind the calls is not given here.

Chain of Calcium-dependent protein kinase 4 (Plasmodium falciparum (isolate 3D7)) (Q8IBS5 whole entry, looked up): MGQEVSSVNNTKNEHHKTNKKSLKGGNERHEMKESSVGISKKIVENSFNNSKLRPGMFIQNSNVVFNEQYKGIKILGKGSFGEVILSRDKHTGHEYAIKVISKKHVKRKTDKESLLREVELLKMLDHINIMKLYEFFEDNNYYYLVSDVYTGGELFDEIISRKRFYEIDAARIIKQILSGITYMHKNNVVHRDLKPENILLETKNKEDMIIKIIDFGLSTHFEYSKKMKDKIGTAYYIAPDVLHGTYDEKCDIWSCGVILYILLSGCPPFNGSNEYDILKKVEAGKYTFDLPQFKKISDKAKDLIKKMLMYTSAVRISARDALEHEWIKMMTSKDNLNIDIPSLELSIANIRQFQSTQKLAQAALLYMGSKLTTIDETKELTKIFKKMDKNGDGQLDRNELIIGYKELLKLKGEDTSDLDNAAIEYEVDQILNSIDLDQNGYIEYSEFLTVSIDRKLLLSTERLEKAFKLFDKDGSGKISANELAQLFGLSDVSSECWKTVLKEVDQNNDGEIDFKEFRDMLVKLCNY
Chain of Plasmodium falciparum protein kinase 6 (PK6, PF3D7_1337100) (Q8IDW1 1-305): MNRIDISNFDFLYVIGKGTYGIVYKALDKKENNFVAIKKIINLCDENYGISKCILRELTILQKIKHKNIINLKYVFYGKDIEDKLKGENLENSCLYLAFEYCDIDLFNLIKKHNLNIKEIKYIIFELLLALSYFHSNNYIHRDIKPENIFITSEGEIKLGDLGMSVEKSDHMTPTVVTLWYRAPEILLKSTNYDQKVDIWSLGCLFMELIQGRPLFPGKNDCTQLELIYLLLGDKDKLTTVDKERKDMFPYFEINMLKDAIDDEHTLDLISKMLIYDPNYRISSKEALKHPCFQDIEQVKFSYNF
Chain of L-lactate dehydrogenase (Plasmodium falciparum (isolate CDC / Honduras)) (Q27743 whole entry, looked up): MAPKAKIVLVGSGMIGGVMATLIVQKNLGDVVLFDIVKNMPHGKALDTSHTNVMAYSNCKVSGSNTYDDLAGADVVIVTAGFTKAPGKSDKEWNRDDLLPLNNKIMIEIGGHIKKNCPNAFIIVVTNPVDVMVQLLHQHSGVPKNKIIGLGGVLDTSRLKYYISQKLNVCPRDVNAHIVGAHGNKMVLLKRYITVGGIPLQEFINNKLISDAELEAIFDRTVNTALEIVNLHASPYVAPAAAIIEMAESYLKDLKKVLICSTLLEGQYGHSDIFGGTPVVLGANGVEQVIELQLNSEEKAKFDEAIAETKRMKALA
Chain of Calcium-dependent protein kinase 1 (Plasmodium falciparum (isolate 3D7)) (P62344 whole entry, looked up): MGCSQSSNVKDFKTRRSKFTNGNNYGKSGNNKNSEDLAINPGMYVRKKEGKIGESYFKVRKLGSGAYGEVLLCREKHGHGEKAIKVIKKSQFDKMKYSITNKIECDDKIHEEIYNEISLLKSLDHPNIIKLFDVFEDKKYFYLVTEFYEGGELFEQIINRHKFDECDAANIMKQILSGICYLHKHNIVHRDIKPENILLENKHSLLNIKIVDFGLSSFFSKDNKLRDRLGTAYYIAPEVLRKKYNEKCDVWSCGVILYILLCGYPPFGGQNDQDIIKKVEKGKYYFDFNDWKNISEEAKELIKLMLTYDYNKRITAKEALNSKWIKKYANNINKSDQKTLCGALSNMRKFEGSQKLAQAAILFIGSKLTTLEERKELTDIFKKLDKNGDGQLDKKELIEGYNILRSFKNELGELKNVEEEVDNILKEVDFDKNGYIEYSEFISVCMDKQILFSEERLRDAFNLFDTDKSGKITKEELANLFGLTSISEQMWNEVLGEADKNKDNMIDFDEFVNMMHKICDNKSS
Chain of Protein kinase 7 (PK7), Plasmodium falciparum 3D7 (PF3D7_0213400) (Q7YTF7 1-343): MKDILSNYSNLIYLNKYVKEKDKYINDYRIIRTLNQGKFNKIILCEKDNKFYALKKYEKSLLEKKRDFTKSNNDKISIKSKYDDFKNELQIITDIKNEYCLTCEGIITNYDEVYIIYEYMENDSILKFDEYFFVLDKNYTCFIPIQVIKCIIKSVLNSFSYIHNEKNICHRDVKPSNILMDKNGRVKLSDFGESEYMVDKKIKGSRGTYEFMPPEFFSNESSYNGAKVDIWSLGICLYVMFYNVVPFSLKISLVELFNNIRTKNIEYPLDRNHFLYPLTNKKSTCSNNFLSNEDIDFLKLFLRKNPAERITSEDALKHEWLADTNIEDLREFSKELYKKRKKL

In the case of `CN(C)CCOc1cc(NC(=O)Nc2ccc(-c3ccncc3)c(Cl)c2)ccc1I`, the figures for the growth inhibition in assay [1] and in assay [4] were 100% (active) and 101% (active), respectively. For the same compound, the inhibition in assay [2] is 43%; in assay [3], 4%. Further, the result in assay [5], in assay [6], in assay [7] and in assay [8] was inactive.

On to `CC(=O)N(C)c1cccc(C(=O)Nc2ccc(-c3cccc(-c4nc5c(C)cccc5[nH]4)c3)cc2)c1`, for which the growth inhibition is 68% (active) in assay [1] and 97% (active) in assay [4]. Further, the inhibition was 86% (active) in assay [2] and -2% in assay [3]. In addition, the outcome in assay [5], in assay [6], in assay [7] and in assay [8] was inactive.

In the case of `CCC(C)c1ccc(Nc2nc(C)cc(N(CC)CCCN3CCCCC3)n2)cc1` (configuration not stated), the growth inhibition in assay [1] is 83% (active); in assay [4] it was 101% (active). In addition, the figures for the inhibition in assay [2] and in assay [3] were 55% (active) and -7%, respectively. Besides, the outcome in assay [5], in assay [6], in assay [7] and in assay [8] was inactive.

Turning to `Cc1cccc2[nH]c(-c3ccc(-c4ccc(NC(=O)Nc5ccc(Cl)c(Cl)c5)cc4)s3)nc12`, the growth inhibition in assay [1] and in assay [4] was 101% (active) in each case. Further, the inhibition was 100% (active) in assay [2] and 0% in assay [3]. Further, the result in assay [5], in assay [6], in assay [7] and in assay [8] was inactive.

As to `O=C(NCC1CCN(Cc2ccc3c(c2)OCCO3)C1)c1cc(-c2ccccc2F)cs1` (configuration not stated), the growth inhibition was -1% in assay [1] and 95% (active) in assay [4]. Further, the inhibition in assay [2] was 18%; in assay [3], 4%. For the same compound, the outcome in assay [5], in assay [6], in assay [7] and in assay [8] was inactive.

Consider `O=C1NC(c2ccc(N3CCCCCC3)cc2)Nc2ccccc21` (configuration not stated), for which the growth inhibition in assay [1] and in assay [4] was 96% (active) throughout. For the same compound, the inhibition in assay [2] is 19%; in assay [3], 0%. In addition, the outcome in assay [5], in assay [6], in assay [7] and in assay [8] was inactive.

For `COc1cc(CCCON2C(N)=NC(N)=NC2(C)C)cc(OC)c1OC`, the growth inhibition was 94% (active) in assay [1] and 98% (active) in assay [4]. The figures for the inhibition in assay [2] and in assay [3] were 68% (active) and -2%, respectively. Further, the result in assay [5], in assay [6], in assay [7] and in assay [8] was inactive.

`Cc1cccc2[nH]c(-c3ccc(-c4cccc(NC(=O)Nc5ccsc5)c4)s3)nc12`: the growth inhibition in assay [1] is 29%; in assay [4], 100% (active). Moreover, the inhibition was 30% in assay [2] and -3% in assay [3]. Moreover, the result in assay [5], in assay [6], in assay [7] and in assay [8] was inactive.

As for `O=C(Nc1ccc2c(c1)CCNCC2)c1ccc(-c2ccc(Cl)cc2)cc1`, the values for the growth inhibition in assay [1] and in assay [4] were 38% and 96% (active), respectively. Also, the inhibition in assay [2] was 71% (active); in assay [3] it was 0%. The outcome in assay [5], in assay [6], in assay [7] and in assay [8] was inactive.

Consider `C[C@@]12C[C@@H](Nc3nc(NCCc4ccc(O)cc4)nc(N4CCNCC4)n3)C[C@@H](C1)c1cccc(Cl)c1O2`, for which the growth inhibition in assay [1] is 47%; in assay [4] it was 101% (active). The inhibition is 92% (active) in assay [2] and 4% in assay [3]. The outcome in assay [5], in assay [6], in assay [7] and in assay [8] was inactive.

As for `FC(F)(F)c1ccccc1OCc1cc(-c2ccncc2)c(COc2ccccc2C(F)(F)F)cc1C1=CCNCC1`, the figures for the growth inhibition in assay [1] and in assay [4] were 81% (active) and 98% (active), respectively. The inhibition in assay [2] was 31%; in assay [3], -2%. Further, the result in assay [5], in assay [6], in assay [7] and in assay [8] was inactive.

Take `Cc1nc2c(=O)sc3ccccc3c2n1Cc1ccccc1`: the growth inhibition in assay [1] is 26%; in assay [4], 95% (active). For the same compound, the figures for the inhibition in assay [2] and in assay [3] were -1% and 1%, respectively. The result in assay [5], in assay [6], in assay [7] and in assay [8] was inactive.

Regarding `COc1ccc(CNC(=O)NC2CCN(c3ccnc(Nc4ccc(F)cc4)n3)C2)cc1` (configuration not stated), the results for the growth inhibition in assay [1] and in assay [4] were 78% (active) and 91% (active), respectively. Also, the values for the inhibition in assay [2] and in assay [3] were 4% and -2%, respectively. Also, the outcome in assay [5], in assay [6], in assay [7] and in assay [8] was inactive.

For `CSC1=NC2(CC(c3cccc(C)c3)c3cc(Cl)c(O)cc3O2)CC(C)(C)N1` (configuration not stated), the figures for the growth inhibition in assay [1] and in assay [4] were 73% (active) and 100% (active), respectively. Also, the inhibition in assay [2] was 0%; in assay [3], 4%. Besides, the outcome in assay [5], in assay [6], in assay [7] and in assay [8] was inactive.

In the case of `O=C(Nc1ccc(-c2cccc(-c3nc4ccc(F)cc4[nH]3)c2)cc1)Nc1ccc(Cl)c(Cl)c1`, the growth inhibition was 24% in assay [1] and 99% (active) in assay [4]. Moreover, the inhibition is 68% (active) in assay [2] and 3% in assay [3]. Moreover, the result in assay [5], in assay [6], in assay [7] and in assay [8] was inactive.

Regarding `CCCNC(=O)C1Cc2c([nH]c3cc(Br)ccc23)C2(CCN(CCc3ccccc3)CC2)N1` (configuration not stated), the growth inhibition in assay [1] was 26%; in assay [4], 92% (active). The inhibition is 15% in assay [2] and -1% in assay [3]. Also, the result in assay [5], in assay [6], in assay [7] and in assay [8] was inactive.

As for `Cc1cc(NC(=O)Nc2ccc(C(C)(C)C)cc2)c2ccccc2n1`, the growth inhibition was 57% (active) in assay [1] and 101% (active) in assay [4]. Also, the figures for the inhibition in assay [2] and in assay [3] were -3% and 5%, respectively. Also, the outcome in assay [5], in assay [6], in assay [7] and in assay [8] was inactive.

For the compound `CC(C)C[C@@H](/C=N/N1CCOC1=O)NC(=O)[C@H](CC(C)C)NC(=O)c1ccc(F)cc1`, the growth inhibition is 72% (active) in assay [1] and 85% (active) in assay [4]. The figures for the inhibition in assay [2] and in assay [3] were 1% and -4%, respectively. For the same compound, the result in assay [5], in assay [6], in assay [7] and in assay [8] was inactive.

On to `Cc1[nH]c2ccccc2c(=O)c1Br`, for which the values for the growth inhibition in assay [1] and in assay [4] were 84% (active) and 94% (active), respectively. Also, the inhibition in assay [2] is 2%; in assay [3], 3%. Besides, the outcome in assay [5], in assay [6], in assay [7] and in assay [8] was inactive.
